Assay outcomes as filed in PubChem BioAssay.
Rows were chosen to be rich in hits. Some 7.3% of all compounds tested hit in one or more screens of this group.
VACV mCherry inh = qHTS for Stage-Specific Inhibitors of Vaccinia Orthopoxvirus: mCherry Reporter Primary qHTS | Vaccinia virus mCherry reporter infection, fluorescence | Potency, µM (top dose mostly 36.5 µM), actives largely listed as inhibitors | hit rate 0.63% among 310,000 | AID 720579, 2013; calls by dose curve; tested in A549 cells; further: nearly all actives have a fitted effect of over 35% in size
HCMV antiviral = qHTS Assay for inhibitors of the human cytomegalovirus (HCMV); hit rate 4.5% among 410,000; HFF cells, HCMV-luciferase reporter, 72 h; hits give low values; activity change, negative = inhibition, % at 57.5 µM; AID 1259415, 2018; in the data active means activity change below about -60%; inconclusive means no clear call, values can overlap the other calls; inactive means above about -39%
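HFF cells seeded 16 h at 37C, treated with compounds, infected with luciferase-reporter HCMV at MOI 1 PFU/cell; luciferase read at 72 h post infection, normalized to buffer-only and Salinomycin controls.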
FMDV inh = High Throughput Screening for Foot and Mouth Disease Virus Antivirals; FMDV antiviral cell-based qHTS; Potency, µM (highest dose often 57.9 µM), actives largely listed as inhibitors; hit rate 1.2% among 410,000; AID 1159524, 2015; calls by dose curve; tested in HEK293T cells; further: read-out not given here; nearly all actives have a fitted effect of over 45% in size
VACV Venus inh = qHTS for Stage-Specific Inhibitors of Vaccinia Orthopoxvirus: Venus Reporter Primary qHTS; Vaccinia virus Venus reporter expression, fluorescence; Potency, µM (highest dose often 36.5 µM), hits mostly inhibitors; hit rate 0.46% among 330,000; AID 720580, 2013; calls by dose curve; tested in A549 cells; further: nearly all actives have a fitted effect of over 30% in size
HCV inhibitor = qHTS Assay for Inhibitors of Hepatitis C Virus (HCV); AID 651820, 2012; hit rate 3.4% among 340,000; Potency, µM (doses to about 41.8 µM), usual class: inhibitors; Huh7.5.1 HCVcc-Cre infection, luciferase reporter, 44 h; active means well fitted inhibition curve with a large enough effect; inconclusive means small, poorly fitted or top-dose-only effect, or another doubt; inactive means no such curve, though single readings can be large or run the other way
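Antiviral activity was scored by luciferase reporter output from cells infected with HCVcc-Cre (~0.5 moi) in presence of compound, 44 h infection period, cells seeded 1,000/well 4 h prior.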
Large screens that a line does not name were inactive.

CCC(C)(C)NC(=O)C(c1ccc(F)cc1)N(Cc1ccccc1)C(=O)c1cnccn1 (configuration not stated)	HCMV antiviral inconclusive, HCV inhibitor 1.4µM
COc1ccc(NC(=O)c2oc3ccccc3c2NC(=O)Cc2ccc(F)cc2)c(OC)c1	none (no result: HCV inhibitor)
Cc1ccc(-c2nc(C(=O)NCC3CCCO3)cc3c2[nH]c2ccccc23)cc1 (configuration not stated)	VACV mCherry inh inconclusive, HCMV antiviral -95.5, FMDV inh inconclusive, HCV inhibitor inconclusive
CC1(C(=O)NS(=O)(=O)c2cccc(OC(F)F)c2)CCN1C(=O)CC(c1ccccc1)c1ccccc1 (configuration not stated)	none (no result: HCV inhibitor)
Cc1ccc(C)c(N(C)C(=O)c2cc3c(=O)[nH]c4ccc(C)cc4c3s2)c1	HCMV antiviral inconclusive, HCV inhibitor 8.9µM (no result: VACV mCherry inh, VACV Venus inh)
CC(C)c1nnc(NC(=O)COc2ccccc2[N+](=O)[O-])s1	HCMV antiviral inconclusive
COc1ccc(CSc2nnnn2-c2ccccc2)cc1	none (no result: VACV mCherry inh)
c1cncc(CNc2ncnc3sc4c(c23)CCC4)c1	HCV inhibitor inconclusive
C(=N\Nc1nc2ccccc2[nH]1)/c1cccc2cccnc12	HCMV antiviral -101, HCV inhibitor 4µM (no result: VACV mCherry inh, VACV Venus inh)
C=CCOc1ccc(/C=C/C(=O)OCC(=O)NCC(=O)Nc2c(C)cc(C)cc2C)cc1	none
O=C(c1ccco1)N1CCCC(c2nc(-c3ccc(S(=O)(=O)NCc4ccccc4)cc3)no2)C1 (configuration not stated)	HCMV antiviral -88, FMDV inh inconclusive, VACV Venus inh inconclusive, HCV inhibitor inconclusive
CCc1nc2c(OCC(=O)c3ccc(Cl)cc3Cl)cccn2c1N(C)C(=O)c1cccs1	none (no result: HCV inhibitor)
CC1=C(c2ccc(Cl)cc2)S(=O)(=O)N=C1N1CCN(c2cccc(C(F)(F)F)c2)CC1	HCMV antiviral -60 (no result: HCV inhibitor)
CCOCCCNC(=O)/C(C#N)=C/c1ccc(Cl)c([N+](=O)[O-])c1	HCMV antiviral -102, FMDV inh inconclusive, HCV inhibitor inconclusive
COc1ccc(C(=O)Nc2sc3c(c2C#N)CCN(C(C)=O)C3)cc1	none
Cc1ccc(C)c(N(C)S(=O)(=O)c2ccc3[nH]cc(C(=O)NC4CCCC4)c(=O)c3c2)c1	VACV mCherry inh inconclusive, HCMV antiviral -75, VACV Venus inh inconclusive (no result: HCV inhibitor)
CCCN(CC(=O)Nc1ccccc1C)C(=O)c1ccc2ccccc2n1	none
Oc1ccc(Br)cc1-c1cc(-c2ccccc2Cl)[nH]n1	VACV mCherry inh inconclusive, HCV inhibitor 7.9µM
Clc1cccc(CNCCCSc2ncccn2)c1	none
O=c1[nH]c(CN2CCN(S(=O)(=O)/C=C/c3ccccc3)CC2)nc2cc(Cl)ccc12	VACV mCherry inh inconclusive, VACV Venus inh 11.2µM
CC(C)Oc1ccccc1/C=N/NC(=O)c1ccccc1Cl	none (no result: VACV mCherry inh, VACV Venus inh)
O=C(N/N=C/c1cccs1)c1n[nH]c2c1CCCC2	VACV mCherry inh inconclusive, HCMV antiviral -85, VACV Venus inh inconclusive
COC(=O)C1=C(C)N(Cc2ccc(C(F)(F)F)cc2)C(=NCc2ccccc2)NC1c1cccc(F)c1 (configuration not stated)	HCMV antiviral -99 (no result: VACV mCherry inh, FMDV inh, VACV Venus inh, HCV inhibitor)
CCCN(C)C1CN(Cc2cn(Cc3cccc(Cl)c3)nn2)S(=O)(=O)C1 (configuration not stated)	none (no result: HCV inhibitor)
Nc1ccc(-c2nc3ccccc3s2)cn1	HCV inhibitor 25.1µM
OC(CN1CCOCC1)Cn1cnc2ccccc21 (configuration not stated)	none
Cc1ccc(-c2nc(N)nc(N)n2)c(C)c1	VACV mCherry inh inconclusive, HCMV antiviral -95.5
